# Measurements reported in PubChem BioAssay AID1626 (SRMLSC, 2009).
# Out of some 220,000 compounds screened, about 2,000 (0.91%) were called active. Not shown: some 2% with an inconclusive outcome. Not all results are given here. Measured potencies and affinities stand elsewhere. A number with no mark means an inactive call. No stated cut-off is given here; in the data, inconclusive means inhibition above about 80% without an active follow-up result; inactive means below that; test concentration not stated here.
# Assay: M. tuberculosis H37Rv growth inhibitors, H37Rv strain (AID 1626);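 further: bacteria incubated seven days before Alamar blue readout; 0% = bacteria only wells and 100% = bacteria with antibiotic wells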
# Settings: hits give high values, concentration not given here
row,SMILES,inhibition
1,CCCCCn1c(=O)[nH]c2cc(C(=O)NCCN(CC)CC)ccc2c1=O,2.41%
2,Cc1cc2cc(C)c(SCC(=O)NCc3ccco3)nc2cc1C,2.4%
3,COC(=O)CCCC[C@H]1SC[C@H]2NC(=O)N[C@]21O,-9.41%
4,COc1ccc(Cl)cc1C(=O)Nc1ccc(NC(=O)C(C)C)cc1,6.21%
5,Cc1ccc(S(=O)(=O)n2c([N+](=O)[O-])cnc2C)c(C)c1C,2.51%
6,Cc1nn(-c2ccccc2)c2sc(C(=O)O)cc12,-2.71%
7,CC(=O)c1sc(NC(=O)c2cc3c(C)nn(-c4ccccc4)c3s2)nc1C,-3.28%
8,Cc1ccc(Nc2nc(COC(=O)COc3ccc(C=O)cc3)cs2)cc1,-1.49%
9,C/C=C/c1ccc(OCC(=O)OCC)c(OC)c1,78.2%
10,Cc1occc1-c1n[nH]c(=S)n1C,-11.2%
11,NC(=O)C1CCN(C(=O)C2c3ccccc3C(=O)N3CCc4ccccc4C23)CC1 (configuration not stated),1.51%
12,CC(C)NC(=O)c1cnc(N2CCN(c3ccccn3)CC2)c2ccccc12,6.14%
13,COc1cccc(-c2nn(C)c3sc(C(=O)N4CCN(c5ccccn5)CC4)cc23)c1,60%
14,COc1ccccc1N1CCN(c2ncc(C(=O)N3CCN(c4cccc(Cl)c4)CC3)c3ccccc23)CC1,95%
15,Cn1nc(-c2ccc(Cl)cc2)c2cc(C(=O)N3CCN(c4ccccc4)CC3)sc21,7.8%
16,O=C(Nc1ccc(C(F)(F)F)cc1)c1cnc(N2CCN(c3ccccn3)CC2)c2ccccc12,65.3%
17,O=C(c1cnc(N2CCN(c3ncccn3)CC2)c2ccccc12)N1CCN(c2ccccn2)CC1,1.07%
18,O=C(NN1C(=O)C2C3C=CC(O3)C2C1=O)c1cccc(Br)c1 (configuration not stated),5.77%
19,Cc1c(C(=O)NCC2CCCO2)cccc1[N+](=O)[O-] (configuration not stated),2.82%

row,SMILES,inhibition
1,O=C(NCc1cccc(C(F)(F)F)c1)C1CCN(c2ncccn2)CC1,-1.47%
2,O=C(O)CCc1nc2ccccc2n(CCc2ccccc2)c1=O,-8.81%
3,O=C(C1CC(c2ccc(F)cc2)=NO1)N1CCc2ccccc2C1 (configuration not stated),-0.85%
4,O=C(c1cccc(F)c1)N1CCN(C(=O)c2nn3cccnc3c2Cl)CC1,0.18%
5,O=C(c1ccc(F)cc1)C1CCN(C(=O)c2ccncc2)CC1,-7.5%
6,O=C(/C=N/O)Nc1ccc2sc3ccccc3c2c1,50.4%
7,N#Cc1c2n(c3c(=O)n(CC(=O)c4ccc(Br)cc4)cnc13)CCCC2,1.64%
8,CC(C)CCN1CCN(Cc2nc(-c3ccccc3)cs2)CC1CCO (configuration not stated),4.13%
9,Cn1cnc([N+](=O)[O-])c1Sc1ncnc2nc[nH]c12,7.31%
10,O=C(CSc1ncnc2nc[nH]c12)c1ccc([N+](=O)[O-])cc1,-0.96%
11,COc1cc(/C=N/NC(=O)c2cncc(Br)c2)ccc1OC(=O)c1ccc2c(c1)OCO2,-4.21%
12,COc1cccc(CC2(CO)CCCN(Cc3ccc(C)s3)C2)c1 (configuration not stated),4%
13,COc1cccc(CC2(CO)CCCN(Cc3cc4ccccc4[nH]3)C2)c1 (configuration not stated),9.65%
14,OCC1(CCOc2ccccc2)CCN(CC2=Cc3cc(Cl)ccc3OC2)CC1,6.89%
15,COc1ccc2[nH]c(CN3CCC(CO)(CCOc4ccccc4)CC3)c(C)c2c1,-2.25%
16,COc1cc(OC)cc(C(=O)NCC(=O)OCC(=O)N2c3ccccc3NC(=O)C2(C)C)c1,-1.81%
17,COc1ccc(CN2CCN(CCCc3ccccc3)CC2)c(OC)c1,1.06%
18,COc1cccc(C2C(C(=O)c3cc4cccc(OC)c4o3)=C(O)C(=O)N2c2cc(C)on2)c1OC (configuration not stated),-9.58%
19,COc1cc2c(cc1OC)C(C)N(C(=O)c1cc3ccccc3o1)CC2 (configuration not stated),3.79%

row,SMILES,inhibition
1,Cc1cc(=O)oc2cc(OCC(=O)Nc3ccc(S(=O)(=O)N(C)C)cc3)ccc12,-9.04%
2,O=C(Nc1ccc(F)cc1)N1CCN(c2nc3ccccc3s2)CC1,6.46%
3,O=C(Nc1ccccc1)N1CCN(c2nc3ccccc3s2)CC1,-10%
4,CC(=O)Cc1nsc(NC(=O)c2ccc(-c3ccc(Cl)cc3Cl)o2)n1,-7.01%
5,Cc1ccc(OCC(=O)N(Cc2cccs2)C2CCS(=O)(=O)C2)cc1C (configuration not stated),1.52%
6,CC(C)C1OC(c2cccc(NC(=O)c3cccs3)c2)OCC1(C)C (configuration not stated),3.13%
7,CCCCOc1ccc(CSCCN=C(N)N)cc1,10.7%
8,Nc1c(C(=O)NCCN2CCOCC2)c2nc3ccccc3nc2n1CCc1ccccc1,34.9%
9,COc1ccc(CCNC(=O)c2c(N)n(CCN3CCOCC3)c3nc4ccccc4nc23)cc1OC,20.2%
10,CCCCCn1c(N)c(C(=O)NCCN2CCOCC2)c2nc3ccccc3nc21,27.3%
11,COc1ccc(CNC(=O)c2c(N)n(CCCN3CCOCC3)c3nc4ccccc4nc23)cc1,16.6%
12,Nc1c(C(=O)NCCN2CCOCC2)c2nc3ccccc3nc2n1Cc1ccccc1,13.8%
13,Nc1c(C(=O)NCc2ccc(F)cc2)c2nc3ccccc3nc2n1CCCN1CCOCC1,14.5%
14,CS(=O)(=O)c1ccc(C(=O)OCC(=O)NC23CC4CC(CC(C4)C2)C3)cc1[N+](=O)[O-],6.01%
15,Cc1c(N=C2SCC(=O)N2/N=C\c2ccc(Br)cc2)c(=O)n(-c2ccccc2)n1C,2.9%
16,Cn1c(N)c(C(=O)COC(=O)CCCc2nc3ccccc3s2)c(=O)n(C)c1=O,3.44%
17,COc1cc(C(=O)NCCc2ccc(S(=O)(=O)N3CCCC3)cc2)cc(OC)c1OC,-6.26%
18,CCCC1(C(=O)OCC)NC(c2ccc(O)cc2)C2C(=O)N(c3ccc4c(c3)OCCO4)C(=O)C21 (configuration not stated),11.1%
19,COc1cccc(NC(=O)NC2CCCc3ccccc32)c1 (configuration not stated),0.07%
